The text below walks through data of PubChem BioAssay (NCI).

“And” between values parts separate entries of the source, which are not always exact repeats. Equal entries are not always repeated. The panel holds about 79,000 compounds, 15% with a hit somewhere; the sample as a whole holds those more often. A number with no mark means an inactive call. The source made the active and inactive calls. No stated cut-off is given here; in the data, active means growth inhibition above about 70%; inactive means the rest.

Assay [1] can be described thus: NCI Yeast Anticancer Drug Screen. Data for the mec2-1 strain (AID 157). The following applies: S. cerevisiae mec2-1 strain, active compounds read high. The method in brief: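 Readout is yeast growth inhibition, normalised to vehicle-treated controls, in the mec2-1 strain exposed to compound.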
Assay [2] in a line: NCI Yeast Anticancer Drug Screen. Data for the sgs1 mgt1 strain (AID 161).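 Further: 0% = growth of cultures given vehicle only.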 The following applies: S. cerevisiae sgs1 mgt1 strain, active compounds read high. In outline:
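Growth of a repair-deficient yeast mutant was monitored after compound treatment and expressed as inhibition relative to vehicle-treated cultures.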

Assay [3] in a line: NCI Yeast Anticancer Drug Screen. Data for the cln2 rad14 strain (AID 165).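 Further: 0% = growth equal to vehicle treated cultures.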 The following applies: S. cerevisiae cln2 rad14 strain, active compounds read high. In outline: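 Relative to vehicle controls, growth inhibition of compound-treated cln2 rad14 yeast was recorded.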
The nature of assay [4]: NCI Yeast Anticancer Drug Screen. Data for the bub3 strain (AID 167). The following applies: S. cerevisiae bub3 mutant strain, active compounds read high. The method in brief:
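Yeast carrying a defined mutation is treated with each compound, and growth is compared with that of vehicle-exposed cells to give inhibition.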

The nature of assay [5]: NCI Yeast Anticancer Drug Screen. Data for the mlh1 rad18 strain (AID 175). The following applies: S. cerevisiae mlh1 rad18 strain growth inhibition, active compounds read high. The method in brief:
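Test agents were incubated with a yeast strain of defined genotype (DNA damage repair defect). Inhibition of growth was derived by comparison with vehicle-exposed cultures.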

A short description of assay [6]: NCI Yeast Anticancer Drug Screen. Data for the rad50 strain (AID 155).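 Further: 0% = growth of vehicle-only cultures of the same strain.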 The following applies: S. cerevisiae rad50 strain growth inhibition; at 50.0 µM; active compounds read high. The method in brief:
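Genetically altered yeast (DNA repair pathway); compound treatment; growth inhibition vs vehicle ctrl.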

The mark [7] stands for this setting: at 5.0 µM (retest, dose inferred, filed as 0.5).
The mark [8] stands for this setting: at 50.0 µM (retest, dose inferred, filed as 5.0).

For `OC(c1cc(-c2ccc(Cl)c(Cl)c2)nc2ccccc12)C1CCCCN1` (stereo unspecified), the growth inhibition was 100% (active) in assay [1] (setting [7]); 12% in assay [1] (setting [8]); 32.8% in assay [1] (at 50.0 µM); 84% (active) in assay [2] (setting [7]); 77% (active) in assay [2] (setting [8]); 9.85% in assay [2] (at 50.0 µM). For the same molecule, the growth inhibition in assay [3] (setting [7]) is 99% (active); in assay [3] (setting [8]), 29%; in assay [3] (at 50.0 µM), -14.2%; in assay [4] (setting [7]), 99% (active); in assay [4] (setting [8]), 61%; in assay [4] (at 50.0 µM), 66.3%. Besides, the growth inhibition in assay [5] (setting [7]) was 99% (active); in assay [5] (setting [8]) it was 92% (active); in assay [5] (at 50.0 µM), 88.5% (active).
On to `O=C1c2ccccc2S(=O)(=O)CC1Br` (stereo unspecified), for which the growth inhibition in assay [1] (setting [7]) was -21%; in assay [1] (setting [8]), 85% (active); in assay [1] (at 50.0 µM), 99.7% (active); in assay [2] (setting [7]) it was 13%; in assay [2] (setting [8]), 98% (active); in assay [2] (at 50.0 µM), 99.3% (active). Moreover, the growth inhibition in assay [3] (setting [7]) was 6%; in assay [3] (setting [8]), 58%; in assay [3] (at 50.0 µM), 99.3% (active); in assay [4] (setting [7]), -4%; in assay [4] (setting [8]), 89% (active); in assay [4] (at 50.0 µM), 99.4% (active). Besides, the growth inhibition in assay [5] (setting [7]) was 30%; in assay [5] (setting [8]), 98% (active); in assay [5] (at 50.0 µM) it was 99.2% (active).
Consider `CCOC(=O)CCC(N)C(=O)OCC` (stereo unspecified), for which the growth inhibition in assay [6] was 20.8% and 1.45% and -26.1%; in assay [1] (at 50.0 µM), -4.05% and -5.05% and -0.15%; in assay [2] (at 50.0 µM), 8.4% and -2% and -19.9%; in assay [3] (at 50.0 µM) it was 5.9% and -29.1% and -40.6%; in assay [4] (at 50.0 µM), 1.45% and 7.05% and -8.7%; in assay [5] (at 50.0 µM), 10.9% and 23.9% and -16.1%.
Consider `CCCCCCCC(=O)O[C@H]1[C@H]2[C@@H](CC1(C)C)C(=O)[C@]13O[C@H]1C(=O)[C@]1(CO1)[C@]23C`, for which the growth inhibition was 47% in assay [1] (setting [7]); 98% (active) in assay [1] (setting [8]); 92.8% (active) in assay [1] (at 50.0 µM); 65% in assay [2] (setting [7]); 98% (active) in assay [2] (setting [8]); 92.7% (active) in assay [2] (at 50.0 µM). Moreover, the growth inhibition in assay [3] (setting [7]) is 80% (active); in assay [3] (setting [8]), 98% (active); in assay [3] (at 50.0 µM), 90.8% (active); in assay [4] (setting [7]), 83% (active); in assay [4] (setting [8]), 97% (active); in assay [4] (at 50.0 µM), 90.4% (active). The growth inhibition in assay [5] (setting [7]) was 73% (active); in assay [5] (setting [8]), 97% (active); in assay [5] (at 50.0 µM), 91.5% (active).
Consider `COC1OC(CO)C(O)C(O)C1O` (stereo unspecified), for which the growth inhibition in assay [6] is -6.55% and -5.05% and -29.2%; in assay [1] (at 50.0 µM), -5.2% and 1.65% and -23.1%; in assay [2] (at 50.0 µM), -4.3% and -4.25% and -9.9%; in assay [3] (at 50.0 µM), 16.9% and -53.9% and -37.4%; in assay [5] (at 50.0 µM), 0.8% and 7.3% and -8.25%.
Take `O=C(CC(C(=O)O)C(c1ccccc1)[N+](=O)[O-])c1ccccc1` (stereo unspecified): the growth inhibition in assay [6] is -4.1% and 6.9% and 6.55%; in assay [1] (at 50.0 µM) it was -5.4% and -10.8% and 16.7%; in assay [2] (at 50.0 µM), 4.4% and 6.3% and -17.4%; in assay [3] (at 50.0 µM) it was -67.8% and 15.6% and -18.9%; in assay [4] (at 50.0 µM), -9.65% and 9.1% and 5.6%.
For the molecule `Cc1ccccc1N=Nc1c(C)nn(C(N)=S)c1-c1ccccc1`, the growth inhibition in assay [1] (setting [7]) is -15%; in assay [1] (setting [8]) it was 96% (active); in assay [1] (at 50.0 µM) it was 57.1%; in assay [2] (setting [7]), -5%; in assay [2] (setting [8]), 96% (active); in assay [2] (at 50.0 µM), 94.8% (active). Besides, the growth inhibition is -6% in assay [3] (setting [7]); 87% (active) in assay [3] (setting [8]); -4.5% in assay [3] (at 50.0 µM); -3% in assay [4] (setting [7]); 97% (active) in assay [4] (setting [8]); 34.5% in assay [4] (at 50.0 µM). In addition, the figures for the growth inhibition in assay [5] (setting [7]), in assay [5] (setting [8]) and in assay [5] (at 50.0 µM) were 12%, 97% (active) and 96.3% (active), respectively.
Take `O=NN(CCCl)C(=O)Oc1ccc(OC(=O)N(CCCl)N=O)cc1`: the growth inhibition is 86% (active) in assay [1] (setting [7]); 99% (active) in assay [1] (setting [8]); 91% (active) in assay [1] (at 50.0 µM); 93% (active) in assay [2] (setting [7]); 99% (active) in assay [2] (setting [8]); 90.2% (active) in assay [2] (at 50.0 µM). The growth inhibition in assay [3] (setting [7]) is 53%; in assay [3] (setting [8]) it was 90% (active); in assay [3] (at 50.0 µM), 83.5% (active); in assay [4] (setting [7]) it was 56%; in assay [4] (setting [8]) it was 93% (active); in assay [4] (at 50.0 µM), 84.5% (active). For the same molecule, the growth inhibition is 96% (active) in assay [5] (setting [7]), 97% (active) in assay [5] (setting [8]) and 90.6% (active) in assay [5] (at 50.0 µM).
